Screening results as filed in PubChem.
Shown are actives, neighbours in structure and some others; about 2.7% of the full set was active somewhere.
CHT PAM: human CHT allosteric activation; Q9GZV3; CHT-expressing cells, membrane potential dye, choline EC20; active compounds read high; LV-AA mutant CHT in HEK293 cells; B-score at 10 µM; 0.49% of 310,000 active;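 active = initial fluorescence not abnormally high and integrated response B-score, plate-corrected, over 3 SD above library mean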
Target sequence (Q9GZV3 whole entry, looked up): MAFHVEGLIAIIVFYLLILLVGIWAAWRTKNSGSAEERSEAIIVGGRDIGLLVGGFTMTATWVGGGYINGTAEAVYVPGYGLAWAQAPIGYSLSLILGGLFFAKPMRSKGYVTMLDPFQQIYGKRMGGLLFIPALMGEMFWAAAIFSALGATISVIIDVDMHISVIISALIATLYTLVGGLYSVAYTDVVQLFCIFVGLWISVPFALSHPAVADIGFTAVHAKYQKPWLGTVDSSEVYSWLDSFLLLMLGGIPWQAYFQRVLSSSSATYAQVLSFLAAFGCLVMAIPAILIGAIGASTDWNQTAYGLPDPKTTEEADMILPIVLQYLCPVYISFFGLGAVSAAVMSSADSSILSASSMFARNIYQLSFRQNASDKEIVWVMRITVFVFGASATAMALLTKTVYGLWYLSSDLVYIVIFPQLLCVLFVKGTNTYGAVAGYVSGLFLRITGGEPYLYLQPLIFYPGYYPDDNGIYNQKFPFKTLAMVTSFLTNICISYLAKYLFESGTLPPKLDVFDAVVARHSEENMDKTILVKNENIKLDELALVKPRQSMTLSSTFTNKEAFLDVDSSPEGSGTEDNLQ
CHT inh: human CHT choline transport inhibition; Q9GZV3; CHT-expressing cells, membrane potential dye, choline response; active compounds read low; B-score at 10 µM; 0.86% of 310,000 active;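 active = B-score over 3 SD under the library average, and starting fluorescence ratio not unusually high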;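 note: choline stimulus applied at its EC90 after an EC20 pre-addition; B-score computed on integrated fluorescence ratio after choline addition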
IDE cell inh: inhibitors of human insulin-degrading enzyme in cells; inhibition, % at 5.59 µM; 0.41% of 320,000 active; HEK cells, FAbetaB cleavage, fluorescence polarization; P14735;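 active = percent inhibition above the average of all tested compounds plus 3 SD, set per screening campaign, cut at about 16% in these data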;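 note: IDE supplied by intact live HEK cells; FP after avidin binding of uncleaved biotin substrate so inhibition keeps polarization high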
ANO1 block: inhibitors of mouse TMEM16A calcium-activated chloride channel; Q8BHY3; HEK293 TMEM16A/YFP iodide influx fluorescence, ionomycin; normalized B-score (activity score, 25-100; higher = stronger inhibition) at 10 µM; 1.2% of 310,000 active; AID 588511;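 active = ratio plate-corrected score three or more library SD toward inhibition, starting fluorescence score within five deviations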;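 note: score derived from kinetic fluorescence span divided by baseline fluorescence per well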
ANO1 activ: activators or potentiators of mouse TMEM16A chloride channel. Q8BHY3. HEK293 TMEM16A/YFP-H148Q/I152L, iodide quench fluorescence; active compounds read low. B-score at 10 µM. 0.3% of 340,000 active. AID 623877;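 active = fluorescence-ratio B-score plate-corrected deviation score at least 3 library SD below zero, with starting fluorescence score within 5 deviations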;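 note: channel opened by trigger with iodide after compound preincubation; score built on the fluorescence ratio of max minus min over baseline; more negative score means more quench and so TMEM16A activation or potentiation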
IDE act: IDE (human) activation, cell-based. 0.073% of 340,000 active. activation, % at 5.96 µM. HEK cells, FAbeta-B cleavage, fluorescence polarization; 0% vehicle, 100% cell-free pure enzyme wells. P14735;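 active = activation above the mean of all tested compounds plus 3 SD, set per screening campaign, cut at about 17% in these data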
CHT inh conf: human CHT inhibition, confirmatory screen; CHT-expressing cells, choline membrane potential dye; LV-to-AA substituted CHT, HEK293 cells; CHT activity remaining % of control (active compounds read low), % at 10 µM; shares compounds with CHT inh; 70% of 2,400 active; AID 493221;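 active = choline transporter activity left, mean of duplicates at 10 µM, below buffer-only control mean minus 3 SD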;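 note: depolarization triggered by choline at its EC90 following an EC20 pre-addition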
HEK293 CHT ctr: activity in parental HEK293 cells lacking CHT | shares compounds with CHT inh | membrane potential dye, choline response; active = decrease or increase beyond buffer ±3SD | membrane potential ratio readout (active if shifted either direction beyond buffer ±3SD; no single direction) at 10 µM | 4% of 2,400 active;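 note: parental cells lack the transporter so any hit is non-specific; ratio is peak minus trough fluorescence over baseline after EC90 choline challenge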
Hits are given with their value; – = inactive; · = not tested or not shown.

SMILES	CHT PAM	CHT inh	IDE cell inh	ANO1 block	ANO1 activ	IDE act	CHT inh conf	HEK293 CHT ctr
CC(=O)SC(C[N+](=O)[O-])c1cn(C(C)=O)c2ccccc12 (configuration not stated)	–	-5.5	–	–	–	–	67%	–
Clc1ccccc1OCc1nc(-c2ccncc2)no1	–	-6.4	–	–	–	–	16%	-11
COc1ccccc1N1CC(C(=O)OCC(=O)Nc2c(C)cccc2C)CC1=O (configuration not stated)	–	–	–	–	–	–	·	·
C/C(=N\OCC(=O)OCC(=O)N(C)c1ccccc1)c1ccc2c(c1)OCO2	·	·	–	·	–	–	·	·
Cc1cccc(NS(=O)(=O)c2cccc(C(=O)NCC(c3ccco3)N3CCCCC3)c2)c1 (configuration not stated)	–	-6.7	–	–	–	–	14%	–
CC1CCCCN1CCNC(=O)CN1C(=O)CSc2ccc(S(=O)(=O)N3CCCCC3)cc21 (configuration not stated)	–	-6.7	–	–	–	–	45%	–
Cc1ccccc1NC(=O)c1ccc(C)c(S(=O)(=O)NCc2cccnc2)c1	–	-7.2	–	–	–	–	27%	–
Cc1ccc2nc(SCC(=O)NCc3ccc4c(c3)OCO4)nc(=O)n2c1	–	–	–	–	–	–	·	·
Cc1ccc(S(=O)(=O)NC2=C(N3CCN(Cc4ccccc4)CC3)C(=O)c3ccccc3C2=O)cc1	–	-5.55	–	–	–	–	70.9%	–
O=C(O)c1ccc(/C=C2\COc3ccccc3C2=O)cc1	–	-6.8	–	–	–	–	33%	–
CC(C)n1cc([C@@H]2C[C@H]3CN(Cc4cccc(Cl)c4)C(=O)[C@]34CCCN24)cn1	–	-5.29	–	–	–	–	–	–
CC1CCN(CC(O)COc2ccc(OCC(O)CN3CCC(C)CC3)cc2)CC1 (configuration not stated)	–	-10	–	–	–	–	5.8%	–
CCN1C(=O)[C@H]2[C@@H](c3ccc(-c4ccc(Cl)c(Cl)c4)c(OC)c3)N[C@@](Cc3ccccc3)(C(=O)OC)[C@H]2C1=O	–	–	–	–	–	–	·	·
Cc1ccc2c(c1)N(CCCC(=O)NCC1COc3ccccc3O1)C(=O)CO2 (configuration not stated)	–	-8.9	–	–	–	–	21%	–
O=C(NCc1ccccc1)c1sc(=S)n2c1[nH]c(=O)c1ccccc12	–	-6.7	–	–	–	–	63%	–
O=C(O)c1ccc2c(=O)n(-c3ccc(F)c(Cl)c3)c(=S)[nH]c2c1	–	–	–	–	–	–	·	·
CCN(CC)S(=O)(=O)c1ccc2c(c1)nc(-c1ccccn1)n2C	–	–	–	–	–	–	·	·
Cc1cc(/C=N/NC(=O)C(=O)N2CCCC2)c(C)n1-c1cccc(Br)c1	–	-7.39	–	–	–	–	58.0%	–
COc1ccc(S(=O)(=O)N2CCOCC2)cc1NC(=O)CN1C(=O)NC2(CCCC2)C1=O	·	·	–	·	–	–	·	·
O=C(O)CCC(=O)NCCn1c(-c2ccccc2)csc1=Nc1ccccc1	–	–	–	–	–	–	·	·
O=C(Cn1ncc2c3ccccc3n(Cc3ccccc3)c2c1=O)NCCN1CCOCC1	–	-15	–	–	–	–	6.6%	–
Cc1cc(-c2nnc(CCC(=O)NCc3cc(F)cc(C(F)(F)F)c3)o2)no1	–	–	–	–	–	–	·	·
COc1cc2c(cc1OC)C(c1c(Cl)cccc1Cl)NC(=O)C2 (configuration not stated)	–	-5.4	–	–	–	–	–	–
O=C(Nc1ccc(C(=O)N2CCOCC2)cc1)C1CC1	·	·	·	·	·	–	·	·
Clc1ccc(OCc2nc(-c3ccncc3)no2)c(Br)c1	–	–	–	–	–	–	·	·
SMILES	CHT PAM	CHT inh	IDE cell inh	ANO1 block	ANO1 activ	IDE act	CHT inh conf	HEK293 CHT ctr
Oc1cccc(Nc2nc(NCC3CCCO3)c3ccccc3n2)c1 (configuration not stated)	–	–	–	–	·	–	·	·
COc1ccc(Cl)cc1NC(=O)CN(C)C(=O)Cn1cnnn1	·	·	–	·	–	–	·	·
COCC(=O)NC1CCN(S(=O)(=O)c2cccc(C(C)=O)c2)CC1	–	-5.14	–	–	–	–	–	–
Cn1c(N)c(C(=O)COC(=O)/C=C/c2cccc(Cl)c2)c(=O)n(C)c1=O	·	·	–	·	–	–	·	·
CC1CCN(S(=O)(=O)c2ccc3c(c2)N(CC(=O)NCCCN2C(C)CCCC2C)C(=O)CO3)CC1 (configuration not stated)	–	-7.4	–	–	–	–	34%	–
Nc1nc(Cl)cc(NCCc2ccc(O)cc2)n1	–	–	–	–	–	–	·	·
COc1ccccc1C1CC(=O)Oc2cc(O)ccc21 (configuration not stated)	·	·	·	·	·	–	·	·
Cc1ccc(S(=O)(=O)N2CCCCC2C(=O)N2CCN(Cc3ccccc3)CC2)cc1 (configuration not stated)	–	-7.86	–	–	–	–	36.7%	-8.61
Cn1ccnc1C(O)c1ccccc1 (configuration not stated)	–	–	–	–	–	–	·	·
CCOC(=O)c1[nH]ncc1CN1CCCC(C(=O)c2ccc(C(C)(C)C)cc2)C1 (configuration not stated)	–	-8.8	–	–	–	–	–	–
CCN(Cc1ccccc1)C(=O)CCc1nc(-c2ccc(C)cc2)no1	–	–	–	–	–	–	·	·
CCOC(=O)c1cn(Cc2ccccc2)c2cc(C)nn2c1=O	–	–	–	–	–	–	·	·
CN(C)S(=O)(=O)c1cccc(NC(=O)C2CCN(S(=O)(=O)c3cccs3)CC2)c1	·	·	–	·	–	–	·	·
COC(=O)c1cn(CCOc2ccccc2)c2ccccc12	–	–	–	–	–	–	·	·
CC(C)[C@H](NC(=O)c1ccccc1)C(=O)OCC(=O)c1ccc2c(c1)NC(=O)CO2	–	-8.97	–	–	–	–	32.6%	–
Cc1ccc(NC(=O)CCCN2C(=O)NC(C)(C)C2=O)cc1	·	·	–	·	–	–	·	·
CC[n+]1c(C)cc2c(sc3ccccc32)c1C	·	·	·	·	–	–	·	·
CCCCNC(=O)c1onc(CSc2ccccc2)c1C(=O)O	–	–	–	–	–	–	·	·
